# Screening data deposited in PubChem BioAssay by The Scripps Research Institute Molecular Screening Center.
# A selection: hits, their analogues and other compounds. The true share with any hit is near 3.5%.
# TEAD-YAP inh: TEAD-YAP interaction inhibition, primary screen, TEAD-YAP interaction inhibitor project, luminescence, HEK-TIYL cells. TEAD-Gal4/YAP UAS-luciferase luminescence. inhibition, % at 9.12 µM. actives 1.4% (n = 640,000); in the data active = inhibition above about 32%;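 also: 0% = median of test compound wells and 100% = reference inhibitor wells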
# GPR151 activ: activators of human GPR151, primary screen, cell-based, PathHunter beta-arrestin, luminescence; G-protein coupled receptor 151 (Homo sapiens), Q8TDV0; PathHunter beta-arrestin GPR151 cells; activation, % at 11.2 µM; actives 1% (n = 650,000); AID 1508602, 2020; in the data active = activation above about 4.9%;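 also: 0% = median of compound wells and 100% = cells with positive control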
# FBW7 activator: FBW7 E3 ligase activators, primary screen, biochemical, AlphaScreen, human; F-box/WD repeat-containing protein 7 (Homo sapiens), Q969H0; AlphaScreen FBW7–phospho-cyclin E peptide binding, activator screen; AID 1259310, 2017; actives 0.13% (n = 650,000); normalized activity (activation), % at 26.1 µM; in the data active = normalized activity above about 1.9%;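 also: purified mutant Fbw7 with reduced substrate affinity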
# MITF inh: MITF inhibitors, primary screen, biochemical, AlphaScreen, human. actives 0.91% (n = 650,000). Microphthalmia-associated transcription factor (Homo sapiens), O75030. inhibition, % at 2.6 µM. AlphaScreen MITF homodimerization, bead proximity signal; in the data active = inhibition above about 50%;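 also: 0% = vehicle wells with protein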
# Target sequence (O75030 whole entry, looked up): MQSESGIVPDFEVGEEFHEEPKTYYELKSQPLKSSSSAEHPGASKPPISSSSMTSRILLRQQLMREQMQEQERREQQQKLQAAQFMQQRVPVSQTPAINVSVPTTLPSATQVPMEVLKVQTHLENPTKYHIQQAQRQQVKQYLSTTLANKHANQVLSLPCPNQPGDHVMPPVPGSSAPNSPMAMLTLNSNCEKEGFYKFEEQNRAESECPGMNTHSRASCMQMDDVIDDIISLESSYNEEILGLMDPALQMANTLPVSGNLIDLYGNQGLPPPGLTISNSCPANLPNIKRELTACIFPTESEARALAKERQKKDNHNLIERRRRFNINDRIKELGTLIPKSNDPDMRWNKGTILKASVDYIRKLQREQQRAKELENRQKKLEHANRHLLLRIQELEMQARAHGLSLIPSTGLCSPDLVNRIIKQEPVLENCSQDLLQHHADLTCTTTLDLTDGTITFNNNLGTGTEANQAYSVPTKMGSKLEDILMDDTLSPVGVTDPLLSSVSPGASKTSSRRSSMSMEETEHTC
# GPR151 conf act: GPR151 activators, triplicate retest, confirmation, cell-based, PathHunter beta-arrestin, luminescence | shares compounds with GPR151 activ | GPR151 PathHunter beta-arrestin cells, 90 min; % of EA-reagent control over plate median | activation, % at 11.2 µM | 6,700 tested, under 10 active | AID 1508609, 2020;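 active = mean percent activation across replicates above the confirmation screen cutoff of 4.91%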
# GPR119 counter: GPR119 activators in beta-arrestin cells, counter-screen for GPR151 activator project, cell-based, PathHunter beta-arrestin, luminescence, triplicate; shares compounds with GPR151 activ; 90 min; 0 = compound-well median, 100 = enzyme-acceptor control; activation, % at 11.2 µM; actives 0.3% (n = 6,700);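 active = mean percent activation in the counterscreen above 29.09%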;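 also: counterscreen on off-target GPR119 to flag nonselective hits from the GPR151 activator screen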
# * = called active by the depositor; · = no result given.
SMILES,TEAD-YAP inh,GPR151 activ,FBW7 activator,MITF inh,GPR151 conf act,GPR119 counter
Cc1cc(C)c(S(=O)(=O)Nc2cc3c4c(c2)CC(=O)N4CCC3)c(C)c1,5,5.0*,0,2,0,-3
CCOC(=O)C1=CN(Cc2ccc(Cl)cc2)C=C(C(=O)OCC)C1c1ccc(OC)cc1OC,-7,1,0,-7,·,·
O=C(NCCO)C12CC3CC(C1)CC(c1ccc([N+](=O)[O-])cc1)(C3)C2,1,0,0,3,·,·
O=C(Cc1cccc2ccccc12)Nc1ccc(-c2nc3ccccc3s2)cc1,-10,0,0,9,·,·
CC(C)NC(=O)c1cnc2scc(-c3ccccc3)n2c1=O,2,8.5*,0,3,2,3
CC(=O)Nc1ccc(NS(=O)(=O)c2ccc([N+](=O)[O-])cc2)cc1,8,18*,1,13,1,1
COc1cc(C2Nc3ccccc3NC3=C2C(=O)CC(c2ccc4c(c2)OCO4)C3)ccc1OC(C)=O (stereo not drawn),-8,17*,0,-8,2,16
CCOc1ccc2c(c1)C(=C1SC(C(=O)OC)=C(C(=O)OC)S1)C(=S)C(C)(C)N2C(=O)/C=C/c1ccc(OC)cc1,1,-1,0,9,·,·
CCn1nnnc1SCC(=O)Nc1cccc(NC(C)=O)c1,-8,0,0,-13,·,·
C=CCOc1ccc(C(=O)N(Cc2nc(-c3ccc(OC)c(OC)c3)no2)C(C)C)cc1,0,12*,0,12,-1,6
O=[N+]([O-])c1ccc(Cl)c(S(=O)(=O)N2CCCCC2)c1,0,0,0,17,·,·
Cc1ccc(C(=O)NC(C)C2CC3CCC2C3)cc1 (stereo not drawn),-12,10*,0,0,1,3
CC1=C(C(=O)OCCOc2ccccc2)C(c2cccc(O)c2)C2=C(CC(c3ccccc3)CC2=O)N1 (stereo not drawn),6,14*,2,8,0,8
COc1ccc(CCNC(=O)c2cccc(N3CCCC3CO)n2)cc1 (stereo not drawn),46*,8.7*,0,3,0,-7
Cc1ccc(NC(=O)NCC2CCCN2S(=O)(=O)c2ccc(C)cc2)cc1 (stereo not drawn),-35,5.8*,0,0,-1,-18
Cc1cccc(/C(N)=N/OC(=O)COc2cccc(C)c2C)c1,-7,-1,0,-2,·,·
CCOc1ccc(N2CC(C(=O)Nc3ccc(Br)cc3CC)CC2=O)cc1 (stereo not drawn),0,4.9*,0,4,0,9
Cc1ccc2c(c1)CC(c1nc3ccc(-c4cn[nH]c4)cc3c(=O)[nH]1)CO2 (stereo not drawn),-10,-2,0,47,·,·
Cc1cc(OCCOCCN2CCCC2)ccc1C(C)C,2,4,0,25,·,·
Cc1oc(C2CC2)cc1C(=O)N1CCCCC1c1nc2ccccc2[nH]1 (stereo not drawn),0,-1,0,-1,·,·
CCOc1cc(/C=C2/C(=O)NN(c3cccc(C)c3)C2=O)cc([N+](=O)[O-])c1O,2,6.0*,0,10,1,1
COc1ccc(NC(=O)CNC(=O)c2cccc(C)c2)cc1,-8,8.1*,0,-5,1,5
O=C(Nc1nc(-c2cc3ccccc3o2)cs1)c1cc2ccccc2oc1=O,0,21*,0,7,-1,8
Cc1cc(O)c(C2=Nc3ccccc3SC(c3ccc(O)cc3)C2)c(=O)o1 (stereo not drawn),-3,-1,0,4,·,·
CCC1=NN2C(=N)/C(=C/c3cc(Br)c(OCCOc4ccc(Br)cc4)c(OC)c3)C(=O)N=C2S1,-16,2,0,2,·,·
SMILES,TEAD-YAP inh,GPR151 activ,FBW7 activator,MITF inh,GPR151 conf act,GPR119 counter
COc1ccc(CNC(=O)C2CC(=O)N(c3ccc(F)cc3)C2)cc1 (stereo not drawn),6,0,0,-1,·,·
Cc1ccccc1N(C)S(=O)(=O)c1ccc2[nH]cc(C(=O)N3CCC(C)CC3)c(=O)c2c1,17,5.1*,0,10,0,2
Brc1ccc(-n2cc(-c3ccccc3)c3c(NCc4ccc5c(c4)OCO5)ncnc32)cc1,6,0,0,8,·,·
Nc1nc(SCc2ccc(F)cc2)nn1CC(=O)Nc1ccccc1F,-4,6.3*,0,26,0,-5
Cc1cccc(NC(=O)CCC2CCN(C(=O)c3cc(C)nc(C)n3)CC2)c1,4,5.2*,0,8,1,14
COc1cccc(CNc2nn[nH]n2)c1OC,8,8.4*,0,12,-1,-7
CS(=O)(=O)N1N=C(c2ccc3nccnc3c2)CC1c1ccccc1 (stereo not drawn),-13,5.0*,0,5,-1,-13
CCN1CCN(CC(=O)Nc2ccc(C(C)=O)cc2)CC1,8,7.5*,0,-2,0,5
COc1ccccc1Nc1ncnc2c1c(-c1ccccc1)cn2-c1ccccc1,8,6.8*,0,6,1,11
CC1(C)OC(=O)N2CCN3C(=O)OC(C)(C)C3(C)C(Br)=C21 (stereo not drawn),7,6.0*,0,7,-1,-3
Cc1ccc(-c2csc(Cc3csc(-c4ccc(C)cc4)n3)n2)cc1,-5,-2,0,7,·,·
CCOC(=O)C1(CCc2ccccc2)CCN(Cc2cnc(C)s2)CC1,-5,9.8*,0,-2,0,-6
Cc1ccc2cc(CN(CC3CCCO3)C(=O)C3CCC3)c3nnnn3c2c1 (stereo not drawn),12,8.4*,0,4,4,8
COc1ccccc1C(=O)NNC(=O)COc1ccc(Cl)cc1Br,-9,-1,0,7,·,·
O=[N+]([O-])/C=C/N1CCOCC1,0,5.5*,0,10,0,-1
OCCNC(=S)Nc1ccccc1,-8,0,0,8,·,·
CC(=O)c1ccc(NC(=O)NS(=O)(=O)c2ccc(C)cc2)cc1,-6,5.4*,0,0,0,7
CC(=O)N1CCC(c2[nH]ncc2-c2cc(C)no2)CC1,-7,1,0,-17,·,·
O=C(NC1CCCC1)C(c1cc2c(cc1[N+](=O)[O-])OCO2)N1CCCCC1 (stereo not drawn),-2,2,0,2,·,·
O=C1C(Br)=CC(=O)c2c(O)cccc21,-32,1,0,20,·,·
CCOc1ccc(NC(=O)CCn2c(=O)oc3ccccc32)cc1,-5,1,0,-7,·,·
CC(=O)NNC(=O)CSc1nnc2c3c4c(sc3nc(C3CC3)n12)CCCC4,-8,-1,0,-8,·,·
CCOc1ccccc1CN1CCC(N2CCN(c3ccccc3)CC2)CC1,4,-1,0,48,·,·
